# Bioassay records: PubChem, National Center for Advancing Translational Sciences (NCATS)
# D3 ag – agonists of human D3 dopamine receptor; 0.58% of 410,000 active; D3R DiscoveRx beta-arrestin cells, luminescence, 90 min; AID 652048; max activation, %; in the data active means max activation above about 30%; further: 0% is about no effect
# Target sequence (P35462 whole entry, looked up): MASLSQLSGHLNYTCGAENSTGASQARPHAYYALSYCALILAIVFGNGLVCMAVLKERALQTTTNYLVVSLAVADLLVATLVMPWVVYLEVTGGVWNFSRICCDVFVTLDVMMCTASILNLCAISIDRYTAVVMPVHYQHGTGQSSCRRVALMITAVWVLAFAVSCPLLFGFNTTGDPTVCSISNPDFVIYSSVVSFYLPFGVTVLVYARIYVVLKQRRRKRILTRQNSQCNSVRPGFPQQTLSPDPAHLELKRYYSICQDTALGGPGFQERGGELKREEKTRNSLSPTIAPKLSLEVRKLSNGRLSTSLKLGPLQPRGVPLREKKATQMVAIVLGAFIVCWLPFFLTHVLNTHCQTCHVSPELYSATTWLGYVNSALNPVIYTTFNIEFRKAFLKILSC
#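 Agonist mode: compounds and dopamine controls were applied to plated cells for 90 min at 37 degrees C after an overnight attachment at 1500 cells/well. Luminescent read-out followed 30 - 60 minutes at room temperature with DiscoveRx detection reagent.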
# HepG2 viability – HepG2 cytotoxicity, counter-screen for TGF-b inhibitors; HepG2 CAGA-GFP viability, ATP luminescence, 18 h; Potency, µM (doses to about 46.1 µM), for the others: top-dose activity change, negative = cytotoxicity, most hits filed as cytotoxic; 0.76% of 410,000 active; AID 588856; further: potency means the concentration at half of the fitted maximal effect
#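 HepG2 CAGA-GFP cells (1000/well, DMEM with 1% FBS) received compound, then TGF-beta at 500 pg/mL final, and were incubated 18 hours at 37 degrees C. Viability was read by CellTiter-Glo luminescence. Media-only wells were set as complete cell-killing and DMSO as no toxicity.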
# S2 tox – cell viability loss in ATXN counter-screen | S2 cells (HEK-293 line with an ATXN2-luciferase reporter) viability, CellTiter-Fluor protease fluorescence, 24 h | Potency, µM (series often up to 56.7 µM), actives largely listed as cytotoxic | 0.49% of 400,000 active | AID 651635; further: potency means the concentration at half of the fitted maximal effect; nearly all actives have a fitted effect of over 40% in size
# TGFb inhibitor – inhibitors of TGF-b signaling | 1.2% of 410,000 active | HepG2 CAGA-GFP TGF-b/SMAD3 reporter, GFP fluorescence, 18 h; TGF-beta stimulated, 500 pg/mL final | Potency, µM (top dose mostly 46.1 µM), for the others: at the highest dose activity, negative = inhibition, actives largely listed as inhibitors | AID 588855; further: potency means the concentration at half of the fitted maximal effect; on the % scale 0 is the no-effect control and ±100 the full control effect; nearly all actives have a fitted effect of over 65% in size
#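 GFP signal (ex488/em500-530) from TGF-beta-stimulated HEPG2 CAGA-GFP cells, 500 pg/mL final, 18 h at 37 degrees C in DMEM plus 1% FBS, normalized to unstimulated and DMSO-stimulated controls.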
# ATXN2 expr inh – reduces ATXN2 reporter expression in HEK-293 cells; HEK-293 ATXN2-luciferase reporter, luminescence, 24 h; Potency, µM (series often up to 57 µM), for inactives: at the top dose activity change, negative = inhibition, most hits filed as inhibitors; 0.72% of 360,000 active; AID 1745845; further: potency means the concentration at half of the fitted maximal effect; on the % scale 0 is the no-effect control and ±100 the full control effect; nearly all actives have a fitted effect of over 55% in size
#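 ATXN2-luciferase reporter cells (luciferase flanked by upstream and downstream ATXN2 gene portions) were treated 24 h at 37 °C with compounds at up to 57 uM. SteadyGlo luminescence gave expression; GF-AFC fluorescence gave viability.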
# D3 antag – D3 dopamine receptor (human) antagonism. 2.5% of 360,000 active. max response, negative = inhibition, %. P35462. D3R cells, DiscoveRx beta-arrestin luminescence, antagonist mode; stronger effect = lower value. AID 652054; in the data active means max response below about -50%; inconclusive means no clear call, values can overlap the other calls; further: on the % scale 0 is the no-effect control and ±100 the full control effect
#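 Cells plated overnight at 1500 cells/well, then exposed to library compounds with dopamine controls for 90 minutes at 37 degrees C. DiscoveRx reagent added for 30–60 minutes at room temperature; luminescence read, quantitative HTS format.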
# * marks the source's active call; other numbers are inactive results; i = inactive; ? = inconclusive; . = not tested or not shown; ! = not active in a repeat. This is a sample that favours compounds with a hit; in the whole collection about 4.7% have one here. Unless noted, the call rests on the fitted dose curve; in most records, active means well fitted curve in the direction sought with a large enough effect; inconclusive means small, poorly fitted or top-dose-only effect, or another doubt; inactive means no such curve, though single readings can be large; an effect the other way counts as inactive or inconclusive.
SMILES,D3 ag,HepG2 viability,S2 tox,TGFb inhibitor,ATXN2 expr inh,D3 antag
Nc1c(CC(=O)O)cccc1C(=O)c1ccccc1,42.4*!,.,?,.,.,.
Cc1ccc(C2Nc3ccccc3NC3=C2C(=O)OC(C)C3)cc1 (stereo unspecified),6.4,2.0%,i,0.8%,-12.8%,-4.9
CCOc1ccc(/C=C/C2=Cc3c(sc(NC(=O)CSc4n[nH]c(N)n4)c3C#N)C(C)(C)C2)cc1,-8.6,20µM*,.,-16.1%,?,-19.9
CC(=O)c1ccc(-n2c(-c3cc(-c4ccco4)[nH]n3)n[nH]c2=S)cc1,-9.8,0.0%,i,-3.4%,-10.4%,-84.0*
CC(=O)c1ccc(NC(=O)COCc2cc(-c3ccc(F)cc3)on2)cc1,6.0,-12.0%,.,2.9%,.,.
Nc1nc(N)c(N=Nc2ccc(S(N)(=O)=O)cc2)c(=O)[nH]1,-6.1,4.6%,?,11.4%,.,-54.8*
OC(CNCCNc1ncccc1C(F)(F)F)Cn1ccc2ccccc21 (stereo unspecified),-12.8,15.8µM*,i,?,.,?
COc1ccc(Cn2c(CCC(=O)Nc3cccc(OC)c3)nc3cccnc32)cc1,5.4,-18.4%,.,22.0%,.,.
O=c1cc2oc3cc(O)c(O)cc3c(-c3ccccc3[N+](=O)[O-])c-2cc1O,-8.7,-15.2%,15.8µM*,-24.4%,.,-29.8
COc1ccc(NC(=O)C2=C(C)Nc3nc(SCc4ccccc4)nn3C2c2cc(OC)ccc2OC)cc1 (stereo unspecified),4.3,-12.6%,?,?,-2.2%,.
CCOC(=O)c1c(NC(=O)CSc2cn(CCNC(=O)c3ccccc3F)c3ccccc23)sc2c1CCC2,6.7,-15.6%,i,?,7.8%,.
CC1(C(=O)NCCC(F)(F)F)Cc2c(-c3cccc(C(N)=O)c3)ccnc2O1 (stereo unspecified),-4.3,-1.9%,i,5.6%,6.7%,-59.3*
CCOC(=O)c1c(C)oc2ccc(N(C(=O)Oc3ccccc3)S(=O)(=O)c3ccccc3)cc12,-0.2,-9.3%,i,-14.9%,0.7%,.
CCC(=O)NC(c1ccco1)c1cc(Cl)c2cccnc2c1OC (stereo unspecified),.,-3.3%,i,?,1.3%,.
C=CCN(c1ccccc1)S(=O)(=O)c1cccc(C(=O)NC2CCN(Cc3ccccc3)CC2)c1,-27.0,-22.3%,i,?,?,-79.0*
O=C(Nc1ccccc1)N1CCC(n2c(=O)[nH]c3ccccc32)CC1,0.6,0.6%,i,-13.1%,-2.3%,-6.6
COc1ccc(C(CNC(=O)c2oc3ccccc3c2C)N2CCCCC2)cc1 (stereo unspecified),-23.6,-28.1%,?,-17.8%,-18.3%,.
Cc1ccc(NC(=O)CSc2nnc(-c3ccncc3)n2N)cc1C,0.5,-1.8%,i,-3.1%,2.2%,-69.7*
CCOc1ccc(CCNC(=O)c2ccc(-c3nc(CSc4ccccc4)c(C)o3)cc2)cc1,-1.8,-5.7%,i,1.2%,-4.0%,.
COc1cccc2c(NCc3ccccc3)nc(-n3c(N)nc4ccccc43)nc12,.,.,.,.,27.3µM*,.
CC1CCN(CC(O)COCCC23CC4CC(CC(C4)C2)C3)CC1 (stereo unspecified),-21.4,-31.4%,?,-18.7%,?,-57.4*
CN(C)C(=O)COc1ccccc1C(=O)OCC(=O)Nc1ccc(Oc2ccc(Br)cc2)cc1,.,-7.2%,.,-9.3%,.,.
COc1cccc(N2C(=O)C(CC(=O)Nc3cccc(F)c3)N(C3CCCC3)C2=O)c1 (stereo unspecified),-16.4,-4.0%,.,-15.6%,.,.
COc1ccccc1N1CCN(C(=O)CN2C(=O)C3CCCCC3C2=O)CC1 (stereo unspecified),0.1,9.1%,i,-4.7%,.,-16.3
OC(COc1ccc(Cl)cc1)CN1CCCCC1 (stereo unspecified),-20.3,5.4%,i,6.4%,1.5%,-54.8*
COc1ccc(-c2noc(CC(=O)Nc3cc(OC)ccc3OC)n2)cc1,-6.8,-17.6%,.,12.9%,.,.
O=C(CC(c1ccccc1)c1cc(Br)ccc1O)NCC1(c2ccccc2)CCCC1 (stereo unspecified),30.4*,-98.7%,35.5µM*,17.8µM*,?,.
Cc1ccc(C)c(NC(=S)NCCSc2ccc(Cl)cc2)c1,-7.1,-5.3%,i,?,-22.7%,-0.3
